Test results reported in the supplement of paper PMC9023506.
Structures can show the parent of a compound that is named as a salt.

The compounds below were run on Danio rerio larvae (5 dpf) (assay: optomotor response to red moving lines, difference vs DMSO (percentage points (treated minus DMSO)); higher = more of the behaviour than the DMSO vehicle control). Conditions: 10 µM; exposure time: 3 h pre-incubation + 3 h imaging.
Description: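 5-dpf wild-type zebrafish larvae were imaged in 96-well plates. They were treated with 190 Tocris FDA-approved drugs at 10 µM (1 µl/ml DMSO) for 3 h before and 3 h during imaging at 28.5 °C, 48 larvae per drug. Automated image analysis gave % time moving and optomotor responses. Values are drug group mean minus DMSO vehicle mean (n=844), in percentage points, for 10 behaviours.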

| SMILES | optomotor response to red moving lines |
| --- | --- |
| N#Cc1ccc(C(c2ccc(C#N)cc2)n2cncn2)cc1 [Letrozole] | -12.7 |
| O=C1CCc2ccc(OCCCCN3CCN(c4cccc(Cl)c4Cl)CC3)cc2N1 [Aripiprazole] | 6.21 |
| CC(C)c1ccc2oc3nc(N)c(C(=O)O)cc3c(=O)c2c1 [Amlexanox] | -3.59 |
| Cc1ccc(N(CC2=NCCN2)c2cccc(O)c2)cc1 [Phentolamine Mesylate] | 14.5 |
| CNC(=O)c1ccccc1Sc1ccc2c(/C=C/c3ccccn3)n[nH]c2c1 [Axitinib] | 1.5 |
| CCOC(=O)C1=C(COCCN)NC(C)=C(C(=O)OC)C1c1ccccc1Cl (stereo not given) [Amlodipine besylate] | -1.08 |
| COc1ccccc1Oc1c(NS(=O)(=O)c2ccc(C(C)(C)C)cc2)nc(-c2ncccn2)nc1OCCO [Bosentan] | -14 |
| COc1cc2ncnc(Nc3ccc(F)c(Cl)c3)c2cc1OCCCN1CCOCC1 [Iressa] | 1.01 |
| NC(=O)c1ncn([C@@H]2O[C@H](CO)[C@@H](O)[C@H]2O)n1 [Ribavirin] | 7.68 |
| CCCCCOC(=O)Nc1nc(=O)n([C@@H]2O[C@H](C)[C@@H](O)[C@H]2O)cc1F [Capecitabine] | 4.71 |
| C#CCN[C@@H]1CCc2ccccc21 [Rasagiline mesylate] | 16.9 |
| COc1cc2nc(N3CCN(C(=O)C4COc5ccccc5O4)CC3)nc(N)c2cc1OC (stereo not given) [Doxazosin mesylate] | -7.06 |
| CCC(=O)O[C@]1(C(=O)SCF)[C@H](C)C[C@H]2[C@@H]3C[C@H](F)C4=CC(=O)C=C[C@]4(C)[C@@]3(F)[C@@H](O)C[C@@]21C [Fluticasone propionate] | -12.2 |
| Nc1cc(N2CCCCC2)nc(N)[n+]1[O-] [Minoxidil] | -13.4 |
| CCOc1cc(CC(=O)N[C@@H](CC(C)C)c2ccccc2N2CCCCC2)ccc1C(=O)O [Repaglinide] | 3.38 |
| OC(CNCC(O)C1CCc2cc(F)ccc2O1)C1CCc2cc(F)ccc2O1 (stereo not given) [Nebivolol hydrochloride] | -16.2 |
| CNC(=O)c1cc(Oc2ccc(NC(=O)Nc3ccc(Cl)c(C(F)(F)F)c3)cc2)ccn1 [Sorafenib] | -10.7 |
| Brc1c(NC2=NCCN2)ccc2nccnc12 | 17.8 |
| CC#C[C@]1(O)CC[C@H]2[C@@H]3CCC4=CC(=O)CCC4=C3[C@@H](c3ccc(N(C)C)cc3)C[C@@]21C [Mifepristone] | 3.5 |
| COCCc1ccc(OCC(O)CNC(C)C)cc1 (stereo not given) [Metoprolol tartrate] | -1.5 |

| SMILES | optomotor response to red moving lines |
| --- | --- |
| O=C(O)C[C@H](O)C[C@H](O)/C=C/c1c(C2CC2)nc2ccccc2c1-c1ccc(F)cc1 [Pitavastatin calcium] | 3.56 |
| CC(C)Nc1cccnc1N1CCN(C(=O)c2cc3cc(NS(C)(=O)=O)ccc3[nH]2)CC1 [Delavirdine mesylate] | -0.668 |
| CC/C(=C(\c1ccccc1)c1ccc(OCCN(C)C)cc1)c1ccccc1 [Tamoxifen citrate] | -11 |
| CC(C)CN(C[C@@H](O)[C@H](Cc1ccccc1)NC(=O)O[C@H]1CO[C@H]2OCC[C@H]21)S(=O)(=O)c1ccc(N)cc1 [Darunavir] | 4.11 |
| C[C@H]1C[C@@H]2[C@H]([C@@H](O)C[C@@]3(C)[C@H]2CC[C@]3(O)C(=O)CO)[C@@]2(C)C=CC(=O)C=C12 [Methylprednisolone] | -1.93 |
| CC(C)c1nc(CN(C)C(=O)N[C@H](C(=O)N[C@@H](Cc2ccccc2)C[C@H](O)[C@H](Cc2ccccc2)NC(=O)OCc2cncs2)C(C)C)cs1 [Ritonavir] | -2.77 |
| COc1ccc(-c2ccc3cc(C(=O)O)ccc3c2)cc1C12CC3CC(CC(C3)C1)C2 [Adapalene] | -12.7 |
| CN1CC[C@@H](NC(=O)Nc2ccc(C#N)cc2)C[C@@H]1c1nc2ccccc2[nH]1 | -0.356 |
| OCCN1C[C@H](O)[C@@H](O)[C@H](O)[C@H]1CO [Miglitol] | 9.81 |
| CO[C@H]1/C=C/O[C@@]2(C)Oc3c(C)c(O)c4c(O)c(c5c(nc6cc(C)ccn65)c4c3C2=O)NC(=O)/C(C)=C\C=C\[C@H](C)[C@H](O)[C@@H](C)[C@@H](O)[C@@H](C)[C@H](OC(C)=O)[C@@H]1C [Rifaximin] | 0.313 |
| CC(=O)NC[C@H]1CN(c2ccc(N3CCOCC3)c(F)c2)C(=O)O1 [Linezolid] | 4.59 |
| Nc1nc(F)nc2c1ncn2[C@@H]1O[C@H](CO)[C@@H](O)[C@@H]1O [Fludarabine] | -10.8 |
| CCCCC1=NC2(CCCC2)C(=O)N1Cc1ccc(-c2ccccc2-c2nnn[nH]2)cc1 [Irbesartan] | -7.57 |
| CCCCc1nc(Cl)c(CO)n1Cc1ccc(-c2ccccc2-c2nnn[nH]2)cc1 [Losartan potassium] | -6.11 |
| C/C(O)=C(\C#N)C(=O)Nc1ccc(C(F)(F)F)cc1 [Teriflunomide] | -3.45 |
| CCOC(=O)N1CCC(=C2c3ccc(Cl)cc3CCc3cccnc32)CC1 [Loratidine] | -14.1 |
| CCCc1nn(C)c2c(=O)[nH]c(-c3cc(S(=O)(=O)N4CCN(C)CC4)ccc3OCC)nc12 [Sildenafil citrate] | -6 |
| CNS(=O)(=O)Cc1ccc2[nH]cc(CCN(C)C)c2c1 [Sumatriptan succinate] | -6.18 |
| O=C1CCc2cc(OCCCCc3nnnn3C3CCCCC3)ccc2N1 [Cilostazol] | -8.76 |
| CS(=O)(=O)CCNCc1ccc(-c2ccc3ncnc(Nc4ccc(OCc5cccc(F)c5)c(Cl)c4)c3c2)o1 [Lapatinib] | 0.000688 |
